Active and inactive are the calls of the source. Entries that show only a call come without a potency. Calls come from the whole dose curve; as a rule, active = well fitted activation curve with a large enough effect in the repeat runs; inconclusive = weak or mixed curves; inactive = flat fitted curve, though single readings scatter.

This assay is described as follows: A CellTox Green Cytotoxicity Assay to monitor cytotoxicity in HepG2 cells - 0 hour (AID 1224882). Note: nearly all actives have a fitted effect of over 35% in size. The settings on record: CellTox Green fluorescence; series mostly up to 76.8 µM. An excerpt:
National Center for Advancing Translational Sciences [NCATS]
NIH Chemical Genomics Center [NCGC]
U.S. Environmental Protection Agency [EPA]
National Institutes of Environmental Health Sciences [NIEHS]
National Toxicology Program [NTP]
Cell-based models are critical for drug discovery. Determining the natural cytotoxic effects resulting from test compounds is an essential research activity. A CellTox Green Cytotoxicity Assay to monitor cytotoxicity in real time of continues cell culture during 40 hours of the compound treatment was used to screen Tox21 10K library compounds in HepG2 cells. CellTox Green Cytotoxicity Assay is a nonlytic, homogeneous, biofluorescent method to measure cytotoxicity in cell culture after experimental manipulation. The assay system uses a proprietary asymmetric cyanine dye that is excluded from viable cells but preferentially stains the dead cell's DNA. […] Viable cells produce no appreciable increases in fluorescence. Therefore, the fluorescence signal produced by the binding interaction with dead cell DNA is proportional to cytotoxicity.
The mixture of HepG2 cell suspension and reagents were dispensed at 600cells/6 ul/well in 1536-well tissue culture treated black solid bottom plates using a Multidrop dispenser. After the assay plates were incubated at a 37 C/5% CO2 incubator for 5 hours, 23 nL of compounds dissolved in DMSO, positive and negative controls was transferred to the assay plate by a pintool work station. The plates were incubated at 37 C for 40 hours. The fluorescence intensity were measured at 0h, 8h, 16h, 24h, 32h and 40h time points using ViewLux plate reader during compound treatment.
For `CCCCCCCCCCCCCCCCCC(=O)OCC(CC)CCCC` (stereo not given), the Potency entry was “inactive”. Then `CN(C)CC/C=C1\c2ccccc2Sc2ccc(Cl)cc21`, with “inactive”; and `O=C(O)c1cc(Cl)cc(Cl)c1O`, with “inactive”; and `COc1ccc(C(=O)NCc2ccc(OCCN(C)C)cc2)cc1OC`, with “inactive”.

Turning to `CCCCCCCCCCCC(=O)OCC(O)CO` (stereo not given), the Potency result is “inactive”. Then `CC12CC3CC(C)(C1)CC(N)(C3)C2`, with “inactive”; and `C[C@@H]1C[C@H]2[C@@H]3CCC4=CC(=O)C=C[C@]4(C)[C@@]3(F)[C@@H](O)C[C@]2(C)[C@@]1(O)C(=O)COP(=O)(O)O`, with “inactive”; and `COC(=O)CC(C(C)=O)C(=O)OC` (stereo not given), with “inactive”. The entry for `CC[C@H]1OC(=O)[C@H](C)[C@@H](O[C@H]2C[C@@](C)(OC)[C@@H](O)[C@H](C)O2)[C@H](C)[C@@H](O[C@@H]2O[C@H](C)C[C@H](N(C)C)[C@H]2O)[C@](C)(O)C[C@@H](C)C(=O)[C@H](C)[C@@H](O)[C@]1(C)O` is “inactive”; for `CCCCCCCC(=O)Oc1c(Br)cc(C#N)cc1Br` it is “inactive”. The entry for `CCN(CC)c1ccc(C(=C2C=CC(=[N+](CC)CC)C=C2)c2ccc(S(=O)(=O)O)cc2S(=O)(=O)[O-])cc1` is “inactive”; for `CC(CCc1ccc(O)cc1)NCCc1ccc(O)c(O)c1` (stereo not given) it is “inactive”. Consider `BrC(Br)C(Br)Br`, for which the Potency result was “inactive”. For `COc1ccc(-c2cc(C(F)F)nn2-c2ccc(S(N)(=O)=O)cc2)cc1F`, the Potency result is “inactive”.

As for `O=C(O)CNC(=O)c1ccccc1I`, the Potency result was “inactive”.

With `COc1cc(C(C)=O)ccc1OCCCN1CCC(c2noc3cc(F)ccc23)CC1`, the Potency result was “inactive”.

On to `CC(C)(C)C(O)/C=C/c1ccc2c(c1)OCO2` (stereo not given), for which the Potency entry was “inactive”. The entry for `O=C1OC[C@H](Cc2cccc(O)c2)[C@H]1Cc1cccc(O)c1` is “inactive”. The entry for `O=C(O)CCC(=O)c1ccc(-c2ccccc2)cc1` is “inactive”. On to `O[C@@H](CNC[C@H](O)[C@H]1CCc2cc(F)ccc2O1)[C@@H]1CCc2cc(F)ccc2O1`, for which the Potency result is “inactive”. The entry for `CC(C)(C)CCCCCCOC(=O)c1ccccc1C(=O)OCCCCCCC(C)(C)C` is “inactive”. Then `COc1ccc(/C=C/C(=O)c2ccc(OC)cc2OC)cc1`, with “inactive”. For the compound `O=C(O)CN1C(=O)c2cccc3cccc(c23)C1=O`, the Potency entry is “inactive”. Then `COC1CCC=CO1` (stereo not given), with “inactive”; and `ClC1=C(Cl)C1(Cl)Cl`, with “inactive”; and `C[C@@H]1[C@H](O)[C@@H](C)/C=C/C=C\C=C\C=C\C=C\C=C\C=C\[C@H](O[C@@H]2O[C@H](C)[C@@H](O)[C@H](N)[C@@H]2O)C[C@@H]2O[C@](O)(C[C@@H](O)C[C@@H](O)[C@H](O)CC[C@@H](O)C[C@@H](O)CC(=O)O[C@H]1C)C[C@H](O)[C@H]2C(=O)O` (stereo in doubt), with “inactive”. Then `O=C(CCS)OCC(COC(=O)CCS)(COC(=O)CCS)COC(=O)CCS`, with “inactive”; and `CC1=C2[C@@H]([C@H](C)CC[C@H]2/C=C(\C)C(=O)O)[C@H](O)C1`, with “inactive”. The entry for `O=C1NC(=O)c2cccc3cccc1c23` is “inactive”; for `O=C(/C=C/c1ccc([N+](=O)[O-])cc1)c1ccccc1` it is “inactive”. `CCCCOC(=O)CCCCC(=O)OCCCC`: the Potency entry was “inactive”. Take `COc1ccc(-c2cc(=S)ss2)cc1`: the Potency entry was “inactive”. Then `OCC(CO)n1cnc(-c2ccc(F)cc2)c1-c1ccnc(Oc2ccccc2)n1`, with “inactive”. As to `CCN(Cc1cccc(S(=O)(=O)O)c1)c1ccc(C(=C2C=CC(=[N+](CC)Cc3cccc(S(=O)(=O)O)c3)C=C2)c2ccc(O)cc2S(=O)(=O)[O-])cc1`, the Potency result was “inactive”. Then `CCCCCCOC(=O)CCCCC`, with “inactive”; and `CCOC(=O)C(C)O` (stereo not given), with “inactive”. For `[Cl][Nd]([Cl])[Cl]`, the Potency result was “inactive”. Turning to `CCCCCCCCCCCCCC(=O)OCC(O)CO` (stereo not given), the Potency entry is “inactive”. Then `CCC(C)(C)C(=O)O`, with “inactive”; and `CC(C)(C)C1(CCc2ccc(Cl)cc2)CO1` (stereo not given), with “inactive”.
